This is an account of results in PubChem BioAssay AID2156 (Johns Hopkins Ion Channel Center, 2009).

The campaign covered roughly 310,000 compounds. About 3,400 (1.1%) were called active. The sample as a whole holds a higher share of actives than the screen did. Unmarked numbers belong to inactive results.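 The calls were made as follows: active = fluorescence ratio B-score at most minus 3 library SDs, with starting brightness B-score within 2 library SDs (cut at about -5.5 in these data); inactive = the rest, inconclusive results apart.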

Chain of Potassium voltage-gated channel subfamily KQT member 2 (Rattus norvegicus) (O88943 whole entry, looked up): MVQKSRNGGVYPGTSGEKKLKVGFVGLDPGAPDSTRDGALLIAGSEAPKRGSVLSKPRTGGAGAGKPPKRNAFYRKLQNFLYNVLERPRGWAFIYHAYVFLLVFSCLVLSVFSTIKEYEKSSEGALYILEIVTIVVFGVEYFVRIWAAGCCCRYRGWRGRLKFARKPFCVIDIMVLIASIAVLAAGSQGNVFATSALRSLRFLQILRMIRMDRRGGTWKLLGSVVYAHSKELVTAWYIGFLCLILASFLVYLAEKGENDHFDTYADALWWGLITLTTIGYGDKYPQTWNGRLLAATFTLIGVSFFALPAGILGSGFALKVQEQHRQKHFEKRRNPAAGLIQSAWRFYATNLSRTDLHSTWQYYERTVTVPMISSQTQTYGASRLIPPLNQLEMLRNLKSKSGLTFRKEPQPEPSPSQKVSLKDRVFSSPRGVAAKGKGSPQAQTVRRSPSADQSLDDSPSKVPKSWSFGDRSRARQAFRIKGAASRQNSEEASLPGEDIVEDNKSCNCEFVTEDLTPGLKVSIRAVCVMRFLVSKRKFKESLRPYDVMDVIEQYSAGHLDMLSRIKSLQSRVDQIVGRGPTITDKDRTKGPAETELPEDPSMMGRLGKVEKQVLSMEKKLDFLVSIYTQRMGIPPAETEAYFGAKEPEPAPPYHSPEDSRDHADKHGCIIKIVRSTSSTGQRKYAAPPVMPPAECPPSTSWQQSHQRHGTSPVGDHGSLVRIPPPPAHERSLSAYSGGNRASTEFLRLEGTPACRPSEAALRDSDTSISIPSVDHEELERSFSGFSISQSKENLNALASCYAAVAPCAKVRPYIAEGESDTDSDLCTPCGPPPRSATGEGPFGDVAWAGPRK

The assay has as its target Potassium voltage-gated channel subfamily KQT member 2 (Rattus norvegicus) (UniProt O88943). The experiment in a line: KCNQ2 channel blockers in CHO-K1 cells – cell-based, FluxOR thallium flux, B-score, primary screen (AID 2156). As to conditions: 20 min, at 10 µM; active compounds read low.
Turning to `CC1CCCCC1NC(=O)c1cc(=O)[nH]c2ccccc12` (configuration not stated), the B-score is -0.66.

For the compound `COc1ccccc1C(=O)Nc1ccc(Nc2ccccc2)cc1`, the B-score result is “inactive”.

`COC(=O)[C@H](Cc1ccccc1)NC(=O)[C@@H]1C[C@H]1[C@@H](NC(=O)OCc1ccccc1)c1ccccc1`: the B-score entry was “inactive”.

Take `O=C(COC(=O)c1ccccc1)Nc1ccccc1Sc1ccccc1`: the B-score is -0.64.

`O=C(COC(=O)c1cccc(Cl)c1)Nc1ccc2[nH]c(=O)[nH]c2c1`: the B-score entry was “inactive”.

For the compound `COc1ccc(C2CC(c3cccs3)=NN2C(=O)COC(=O)c2cc3ccccc3cc2O)cc1OC` (configuration not stated), the B-score result was “inactive”.

As to `NC(=O)c1ccsc1NC(=O)COC(=O)Cc1n[nH]c(=O)c2ccccc12`, the B-score was -1.74.

As for `CCOC(=O)CSc1nnc(-c2ccco2)n1C`, the B-score entry is “inactive”.

As for `CN(/N=C/c1ccccc1)C(=S)c1ccccc1`, the B-score result was “inactive”.

For the compound `N#CCCN(C(=O)COC(=O)c1ccc(S(=O)(=O)N2CCCCCC2)cc1)c1ccccc1`, the B-score entry is “inactive”.

`COc1cccc(NC(=O)CSc2nccn(-c3ccc4c(c3)OCCO4)c2=O)c1`: the B-score was -2.03.

Turning to `O=[N+]([O-])c1ncc(Br)cc1Nc1ccccc1`, the B-score is -2.54.

For `COc1ccc(Cl)cc1NC(=O)CCN1CCOCC1`, the B-score was -1.02.

Turning to `COc1cc(C(=O)OCC(=O)N(CC(C)C)C2CCS(=O)(=O)C2)ccc1OCC(C)C` (configuration not stated), the B-score entry is “inactive”.

As for `Cc1cc(C)c(NC(=O)C[N+](C)(C)CC(O)COc2cccc3ccccc23)c(C)c1` (configuration not stated), the B-score result was “inactive”.

In the case of `CN(C)CCn1c2c(c(SCC(=O)Nc3ccccc3C(F)(F)F)nc1=O)CCCC2`, the B-score is -0.04.

As to `C=CCn1c(SCC(=O)/C(C#N)=C(\C)N)nc2sc(C)c(C)c2c1=O`, the B-score is -7.77 (active).

For the compound `CCCCn1c(N)c(N(CC(C)C)C(=O)c2ccc(Br)o2)c(=O)[nH]c1=O`, the B-score result is “inactive”.

Take `COc1ccc(C)cc1NC(=O)Nc1ccccc1SC`: the B-score entry is “inactive”.

Turning to `COc1cc(C(=O)NCC(=O)NCCSc2ccc(Br)cc2)cc(OC)c1OC`, the B-score entry is “inactive”.

In the case of `CN1CCc2ccccc2C1Cc1ccccc1NC(=O)c1sc2ccccc2c1Cl` (configuration not stated), the B-score was -6.56 (active).

`CCCCn1c(N)c(N(CCOC)C(=O)CSCC(=O)Nc2cccc(C)c2)c(=O)[nH]c1=O`: the B-score result was “inactive”.

Regarding `Cc1ccc(NC(=O)CSCC(=O)Nc2sccc2C#N)cc1`, the B-score was -0.08.

In the case of `CCOC(=O)C1CCN(C(c2cc3cc(C)cc(C)c3[nH]c2=O)c2nnnn2C2CCCCC2)CC1` (configuration not stated), the B-score was -1.94.

Turning to `COc1ccc(CCN(C(=O)COc2ccccc2)c2nc(-c3ccccc3)cs2)cc1OC`, the B-score is -7.67 (active).

In the case of `Cc1ccc(SCC(=O)Nc2ccc3c(c2)OCCO3)cc1`, the B-score entry was “inactive”.

Turning to `O=C(CCNC(=O)c1ccc(Br)cc1)Nc1cccc(S(=O)(=O)N2CCCCC2)c1`, the B-score is -0.11.

For `Nc1ccccc1SC(C[N+](=O)[O-])c1ccccc1` (configuration not stated), the B-score was -7.63 (active).

As for `CCN(CC)S(=O)(=O)c1ccc(N2CCOCC2)c(NC(=O)C2CSC3(C)CCC(=O)N23)c1` (configuration not stated), the B-score result was “inactive”.

In the case of `O=C(NCc1ccccn1)Nc1ccc(Cl)cc1`, the B-score entry was “inactive”.

Turning to `CN(C1CCS(=O)(=O)C1)S(=O)(=O)c1ccc2ccccc2c1` (configuration not stated), the B-score was -0.6.

`O=C(NCC(=O)N1CCCC(C(F)(F)F)C1)c1ccccc1F` (configuration not stated): the B-score entry was “inactive”.

Regarding `Cc1ccc(C)c(NC(=O)C2Cc3ccccc3CN2C(=O)OCc2ccccc2)c1` (configuration not stated), the B-score is -6.25 (active).

Take `CS(=O)(=O)n1nc(-c2ccccc2)nc1NCc1ccco1`: the B-score is -0.02.

`Cc1ccc(N2C(=O)CC(Nc3cccc4ccccc34)C2=O)cc1` (configuration not stated): the B-score was -1.06.

In the case of `CN(CC(=O)Nc1cccc(F)c1)C(=O)C1CSC2(C)CCC(=O)N12` (configuration not stated), the B-score was -0.47.

`COc1ccc(CCNC(=O)C(=O)NCC2CCCN2S(=O)(=O)c2cccs2)cc1OC` (configuration not stated): the B-score entry was “inactive”.

Consider `CCOC(=O)CC1(NC(=O)c2cc(COc3cncc(Cl)c3)on2)CCCCC1`, for which the B-score was -1.68.

`Cc1ccnc(NC(=O)CCC(=O)N(CC(=O)NCc2ccccc2)Cc2ccco2)c1`: the B-score was -0.05.

Consider `Fc1ccc2[nH]c3c(N4CCSCC4)ncnc3c2c1`, for which the B-score was -10.1 (active).

With `O=C(CSc1nc2ccccc2o1)N1c2ccccc2Sc2ccc(Cl)cc21`, the B-score is -3.87.

Turning to `O=C(NCc1ccccc1Cl)C1CCCN1S(=O)(=O)c1ccc(F)cc1` (configuration not stated), the B-score was -6.35 (active).

For `O=C(CN1CCN(c2ccc(O)cc2)CC1)Nc1cc(S(=O)(=O)N2CCOCC2)ccc1Cl`, the B-score was -0.82.

In the case of `O=C(OCC(=O)N(CCc1ccccc1)Cc1ccccc1)c1ccccc1[N+](=O)[O-]`, the B-score is -6.77 (active).

Regarding `COc1ccc(NC(=O)CN(C)C(=O)Cc2coc3cc(C)c(C)cc23)cc1`, the B-score is -0.02.

On to `COc1ccccc1C(CNC(=O)c1cccc(NS(=O)(=O)c2ccc(Br)cc2)c1)N(C)C` (configuration not stated), for which the B-score is -0.89.

As for `CC(C)N(Cc1nnc(-c2ccc(Cl)cc2)o1)C(=O)C1=COCCO1`, the B-score was -1.82.

As to `CCN(CC)S(=O)(=O)c1ccc(N2CCOCC2)c(C(=O)O)c1`, the B-score result was “inactive”.

Regarding `Cc1ccc(Cl)c(OCC(=O)N(C)CC(=O)Nc2ccc(N3CCOCC3)cc2)c1`, the B-score entry is “inactive”.

Take `Cn1c2ccccc2c2c(C(=O)N3CCN(c4ccc(F)cc4)CC3)cn(C3CCCC3)c(=O)c21`: the B-score is -5.96 (active).

As for `COc1ccccc1NC(=O)C(C)OC(=O)CC1CCCC1` (configuration not stated), the B-score was -1.

Regarding `COc1cc(-c2n[nH]c(=S)n2Cc2ccccc2)cc(OC)c1OC`, the B-score was -0.07.

For the compound `Cc1cccc(N2CCN(C(c3ccccc3)c3nnnn3CC3CCCO3)CC2)c1C` (configuration not stated), the B-score is -1.18.

Regarding `CCN(Cc1ccccc1)S(=O)(=O)c1cc2c3c(c1)CCN3C(=O)CC2`, the B-score was -0.41.

On to `COc1ccc(Cl)cc1NC(=O)CN(C)Cc1ccc(OC)c(OC)c1`, for which the B-score was -7.16 (active).

`CCOC(=O)C1=C(NC(=S)NC(=O)c2ccccc2)c2ccccc2CC1(C)C`: the B-score was -1.51.

With `CC1(c2cccc([N+](=O)[O-])c2)CC(C)(C)N(C(=O)c2ccccc2)c2ccccc21` (configuration not stated), the B-score was -7.53 (active).

Turning to `COc1cc(C(=O)Nc2oc(-c3ccccc3)c(-c3ccccc3)c2C#N)cc(OC)c1OC`, the B-score is -6.31 (active).

For the compound `C=CCOC(=O)C1=C(C)NC(SCC(=O)OCC)=C(C#N)C1c1ccc(C)cc1` (configuration not stated), the B-score was -6.37 (active).

Regarding `CCc1noc(C)c1C(=O)N1CCCSC1=Nc1ccccc1OC`, the B-score result was “inactive”.

Take `CC1(C)C=Cc2c(ccc3c2OC[C@@H](c2ccc(O)cc2O)C3)O1`: the B-score is -5.7 (active).

Consider `Cc1ccc(O)c(CNc2nc3ccccc3n2C)c1`, for which the B-score result was “inactive”.

`CC(C)Nc1nnc(SCC(=O)/C=C2\N(C)c3ccccc3C2(C)C)s1`: the B-score result is “inactive”.

Regarding `O=C(COC(=O)c1ncc(Cl)c(Cl)c1Cl)NCc1cccs1`, the B-score is -2.02.

In the case of `O=c1[nH]c(CSc2ncc(-c3ccc(F)cc3)n2Cc2ccco2)nc2ccccc12`, the B-score entry is “inactive”.

In the case of `CN(c1ccc(OCC(=O)O)cc1)S(=O)(=O)c1ccc2ccccc2c1`, the B-score is -1.18.

Turning to `Cc1c(C(=O)NCCCc2ccccc2)cccc1[N+](=O)[O-]`, the B-score was -1.07.

As for `CC1=C(C(=O)Nc2ccccc2)C(c2cccs2)C(C#N)=C(SCC#N)N1` (configuration not stated), the B-score is -6.59 (active).

For the compound `O=C(NCc1ccccc1)C(c1ccccc1)N(C(=O)c1csnn1)c1ccc(F)cc1` (configuration not stated), the B-score is -1.89.

In the case of `FC(F)(F)c1cccc(-c2cc3ccccc3nc2N2CCCC2)c1`, the B-score was -6.95 (active).

On to `O=[N+]([O-])c1cccc(Nc2c3ccccc3nc3ccccc23)c1`, for which the B-score was -5.7 (active).

As for `Cc1cc(NC(=O)C(C)SCC(=O)Nc2ccccc2N2CCCCC2)no1` (configuration not stated), the B-score entry was “inactive”.

Take `CCOc1ccc(NC(=O)c2ccc(NC(=O)CN3C(=O)C(=O)N(CC(C)C)C3=O)cc2)cc1`: the B-score entry is “inactive”.

In the case of `CCOc1ccc(S(=O)(=O)Nc2ccc(C(=O)NCCCN3CCCC3=O)cc2)cc1`, the B-score result was “inactive”.

Turning to `Cc1ccc(S(=O)(=O)NCCC(=O)OCC(=O)N(C)c2ccccc2)cc1`, the B-score entry was “inactive”.

Consider `Cc1cc2nc3n(c2cc1C)CC1CC(C(=O)NCCC(C)C)N(C)C31` (configuration not stated), for which the B-score entry is “inactive”.

In the case of `CCCCN(C)CCCNC(=O)c1cc(-c2cccs2)nc2ccccc12`, the B-score result was “inactive”.

`Cc1cc2oc(=O)cc(CN3CCN(Cc4ccccc4)CC3)c2cc1C`: the B-score entry was “inactive”.

Take `CCOc1ccc(C(CC(=O)O)NC(=O)COc2ccccc2)cc1` (configuration not stated): the B-score was -5.97 (active).

With `COc1ccc(Cl)cc1NS(=O)(=O)c1cccc(C(=O)NC2CCC(O)CC2)c1` (configuration not stated), the B-score entry was “inactive”.

On to `CSc1ccc(S(=O)(=O)NCC(=O)OCC(=O)NC2(C#N)CCCCC2)cc1[N+](=O)[O-]`, for which the B-score entry is “inactive”.

As for `COc1ccc(Cl)cc1NC(=O)CN(C)C(=O)c1cc2ccccc2cc1OC`, the B-score is -1.83.

On to `Cc1cccc(-[n+]2c(-c3cccc(Br)c3)[nH]c3nc4ccccc4nc32)c1`, for which the B-score is -6.92 (active).

With `Cc1cc(NC(=O)C(C)N2C(=O)c3ccccc3S2(=O)=O)no1` (configuration not stated), the B-score was -0.8.

Take `COc1ccc(OCCCC(=O)OC(C)C(=O)Nc2ccccc2[N+](=O)[O-])cc1` (configuration not stated): the B-score is -0.14.

In the case of `COc1ccc(NS(=O)(=O)c2ccc(C)c(C(=O)N(C)Cc3ccc(OC)cc3OC)c2)cc1`, the B-score result was “inactive”.

Take `C=CCOc1ccc(/C=C/C(=O)OCC(=O)NCC2CCCO2)cc1` (configuration not stated): the B-score entry was “inactive”.

Regarding `CC1CCN(C(=O)c2ccc3c(c2)NC(=O)CN3)CC1`, the B-score was -0.25.

Turning to `COc1ccccc1CNC(=O)COn1nnc2ccc(S(=O)(=O)N3CCOCC3)cc21`, the B-score result is “inactive”.

For `Fc1ccccc1C(c1nnnn1Cc1ccc2c(c1)OCO2)N1CCN(Cc2ccccc2)CC1` (configuration not stated), the B-score is -1.43.

Turning to `COc1ccc(C2=NOC(Cn3nc(C(=O)NCc4ccc5c(c4)OCO5)cc3-c3ccccc3)C2)cc1` (configuration not stated), the B-score is -2.37.

As for `CCN(CC(=O)Nc1cc(Cl)ccc1C)C(=O)CN1C(=O)NC2(CCCC2)C1=O`, the B-score was -0.62.
